Assay results taken from PubChem BioAssay (NCATS).
Records with an inconclusive call do not appear. Active and inactive are the calls of the source. The call rests on the fitted dose curve; in most records, active means well fitted curve in the direction sought with a large enough effect; inconclusive means small, poorly fitted or top-dose-only effect, or another doubt; inactive means no such curve, though single readings can be large; an effect the other way counts as inactive or inconclusive.

Assays:
[1] = tested on: HACAT; assay: qHTS assay to identify novel small-molecules to repurpose for Merkel cell carcinoma treatment (AID 1296009); conditions: MCC and control cell lines, CellTiter-Glo viability, 72 h; at 44.8 µM (top of the series) unless noted; further: nearly all actives have a fitted effect of over 60% in size
Outline: (§1)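 Cell viability measured by CellTiter-Glo following 72 hr compound treatment at 37 degree celsius, with NPC and MIPE libraries tested in 8- and 11-point concentration series.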

[2] = tested on: NIH3T3; assay: as above; conditions: MCC and control cell lines, CellTiter-Glo viability, 72 h; at 44.8 µM (top of the series) unless noted
Outline: as §1

[3] = tested on: C33A; assay: Primary qHTS to identify gynecologic anti-cancer compounds using libraries of approved drugs and bioactive compounds (AID 1345084); conditions: Gynecologic cancer cell panel viability, ATPlite luminescence, 48 h; series mostly up to 57.5 µM; further: nearly all actives have a fitted effect of over 55% in size
Outline: (§2)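 Cells, 1,000 per well, were allowed to settle for 16 h at 37 C before compound addition. Five concentrations were tested for 48 h, and viability was read by ATPlite luminescence after 15 min at room temperature.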

[4] = tested on: CAOV3; assay: as above; conditions: Gynecologic cancer cell panel viability, ATPlite luminescence, 48 h; series mostly up to 57.5 µM
Outline: as §2

[5] = tested on: CASKI; assay: as above; conditions: Gynecologic cancer cell panel viability, ATPlite luminescence, 48 h; series mostly up to 57.5 µM
Outline: as §2

[6] = tested on: Es-2; assay: as above; conditions: Gynecologic cancer cell panel viability, ATPlite luminescence, 48 h; series mostly up to 57.5 µM
Outline: as §2

[7] = tested on: HeLa; assay: as above; conditions: Gynecologic cancer cell panel viability, ATPlite luminescence, 48 h; series mostly up to 57.5 µM
Outline: as §2

[8] = tested on: Hek293T; assay: as above; conditions: Gynecologic cancer cell panel viability, ATPlite luminescence, 48 h, control line for the selectivity index; series mostly up to 57.5 µM
Outline: as §2

[9] = tested on: JEG-3; assay: as above; conditions: Gynecologic cancer cell panel viability, ATPlite luminescence, 48 h; series mostly up to 57.5 µM
Outline: as §2

[10] = tested on: OV90; assay: as above; conditions: Gynecologic cancer cell panel viability, ATPlite luminescence, 48 h; series mostly up to 57.5 µM
Outline: as §2

[11] = tested on: SKOV3; assay: as above; conditions: Gynecologic cancer cell panel viability, ATPlite luminescence, 48 h; series mostly up to 57.5 µM
Outline: as §2

[12] = tested on: Tov-21-G; assay: as above; conditions: Gynecologic cancer cell panel viability, ATPlite luminescence, 48 h; series mostly up to 57.5 µM
Outline: as §2

[13] = tested on: Tov112D; assay: as above; conditions: Gynecologic cancer cell panel viability, ATPlite luminescence, 48 h; series mostly up to 57.5 µM
Outline: as §2

[14] = tested on: PA-1; assay: as above; conditions: Gynecologic cancer cell panel viability, ATPlite luminescence, 48 h; series mostly up to 57.5 µM
Outline: as §2

Measured: Potency

COc1cc(/C=C/CO[C@@H]2O[C@H](CO)[C@@H](O)[C@H](O)[C@H]2O)cc(OC)c1O[C@@H]1O[C@H](CO)[C@@H](O)[C@H](O)[C@H]1O
inactive: [1] inactive [at 17.4 µM] | [2] inactive [at 17.4 µM] | [3] | [4] | [5] | [6] | [7] | [8] | [9] | [10] | [11] | [12] | [13]

CCC(C)/C=C(C)/C=C/C1=CC2=C(Cl)C(=O)C(C)(OC(C)=O)C(=O)C2=CN1C(CCC(=O)O)C(=O)O (stereo unspecified)
inactive: [1] inactive [at 17.4 µM] | [2] inactive [at 17.4 µM] | [3] | [4] | [5] | [6] | [7] | [9] | [10] | [14] | [11] | [12] | [13]

CC(C)=CCC/C(C)=C/CO[C@@H]1O[C@H](CO[C@@H]2O[C@@H](CO)[C@H](O)[C@H]2O)[C@@H](O)[C@H](O)[C@H]1O
inactive: [1] inactive [at 17.4 µM] | [2] inactive [at 17.4 µM] | [3] | [4] | [5] | [6] | [7] | [8] | [9] | [10] | [14] | [12] | [13]

O=C(O)c1ccc(NC(=O)[C@H](CC2CCCC2)n2cnc(C(F)(F)F)c2)nc1
not listed: [7]
inactive: all other assays above

O=C(C[C@@H]1C(C(=O)O)=CO[C@@H](O[C@@H]2O[C@H](CO)[C@@H](O)[C@H](O)[C@H]2O)/C1=C\CO)OCCc1ccc(O)c(O)c1
inactive: [1] inactive [at 17.4 µM] | [2] inactive [at 17.4 µM] | [3] | [4] | [5] | [6] | [7] | [8] | [9] | [10] | [14] | [12] | [13]

C=C1C(OC(C)=O)[C@@]23CCC4[C@](C)(C(=O)O)CCC[C@@]4(C)[C@]2(O)CC[C@H]1C3 (stereo partly specified)
not listed: [11]
inactive: all other assays above

NC(=O)[C@@H]1CC[C@H](c2ccc(OCc3ccccc3F)cc2)N1
not listed: [10] | [11] | [12]
inactive: all other assays above

CC(C)C1(O)C=C2C(=O)CC3C(C)(C(=O)O)CCCC3(C)C2CC1 (stereo unspecified)
not listed: [11]
inactive: all other assays above

CCOC(=O)CSc1nc2c(sc3ccccc32)c(=O)n1CCCN1CCCC1
not listed: [7] | [11]
inactive: all other assays above

CNc1nc(C)nc(N[C@H]2CCC[C@@H](C(=O)NCc3ccc(C#N)cc3C(F)(F)F)C2)n1
not listed: [14]
inactive: all other assays above

C[C@H]1CC[C@H]2[C@@H](C=C[C@@](C)(O)[C@]2(C)C(=O)CCO)C1
not listed: [9]
inactive: all other assays above

C/C1=C\CC(C)(C)/C=C/C/C(C(=O)O)=C/CC1
not listed: [9]
inactive: all other assays above

NC1(c2ccc(NC(=O)c3ccnc(-c4cc(C(=O)O)ccn4)c3)cc2)CC1
not listed: [14]
inactive: all other assays above
